Marburg entry inh = qHTS for inhibitors of binding or entry into cells for Marburg Virus. Marburg virus pseudotyped entry inhibition, cell reporter. Potency, µM (doses to about 37.8 µM), inactives show at the highest dose activity change, negative = inhibition, usual class: inhibitors. 1.8% of 300,000 active; calls by dose curve; tested in HEK293 cells; further: potency means the concentration at half of the fitted maximal effect
Vaccinia Venus = qHTS for Stage-Specific Inhibitors of Vaccinia Orthopoxvirus: Venus Reporter Primary qHTS | 0.46% of 330,000 active | Potency, µM (doses to about 36.5 µM), without a hit: top-dose activity change, negative = inhibition, actives largely listed as inhibitors | Vaccinia virus Venus reporter expression, fluorescence; calls by dose curve; tested in A549 cells; further: potency means the concentration at half of the fitted maximal effect; nearly all actives have a fitted effect of over 30% in size
HCMV inh = qHTS Assay for inhibitors of the human cytomegalovirus (HCMV) | 4.5% of 410,000 active | HFF cells, HCMV-luciferase reporter, 72 h; stronger effect = lower value | activity change, negative = inhibition, % at 57.5 µM; in the data active means activity change below about -60%; inconclusive means no clear call, values can overlap the other calls; inactive means above about -39%
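Luciferase read-out from HCMV-luciferase-infected HFFs (MOI 1 PFU/cell) 72 h post infection at 37C; compounds added after 16 h cell attachment; activity normalized between buffer-only basal and Salinomycin (10uM) inhibitor controls.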
Vaccinia mCherry = qHTS for Stage-Specific Inhibitors of Vaccinia Orthopoxvirus: mCherry Reporter Primary qHTS | AID 720579, 2013 | Vaccinia virus mCherry reporter infection, fluorescence | 0.63% of 310,000 active | Potency, µM (series often up to 36.5 µM), for the others: at the top dose activity change, negative = inhibition, hits mostly inhibitors; calls by dose curve; tested in A549 cells; further: potency means the concentration at half of the fitted maximal effect; nearly all actives have a fitted effect of over 35% in size
FMDV antiviral = High Throughput Screening for Foot and Mouth Disease Virus Antivirals; FMDV antiviral cell-based qHTS; AID 1159524, 2015; Potency, µM (titrated, usually from 57.9 µM), for inactives: top-dose activity change, negative = inhibition, hits mostly inhibitors; 1.2% of 410,000 active; calls by dose curve; tested in HEK293T cells; further: read-out not given here; potency means the concentration at half of the fitted maximal effect; nearly all actives have a fitted effect of over 45% in size
Lassa entry inh = qHTS for Inhibitors of binding or entry into cells for Lassa Virus. Potency, µM (doses to about 37.9 µM), for inactives: at the top dose activity change, negative = inhibition, usual class: inhibitors. AID 540256, 2011. 1.2% of 300,000 active. Lassa virus pseudotype entry inhibition, cell reporter; calls by dose curve; tested in HEK293 cells; further: potency means the concentration at half of the fitted maximal effect; nearly all actives have a fitted effect of over 50% in size
* hit, by the source's call; i = inactive; ? = inconclusive; nt = no result shown; [ ] = another dose, or the depositor's remark. Compounds with a hit are over-represented: about 6.5% of the library has one in this group of screens. On the % scale 0 is the no-effect control and ±100 the full control effect.

SMILES	Marburg entry inh	Vaccinia Venus	HCMV inh	Vaccinia mCherry	FMDV antiviral	Lassa entry inh
O=c1cc(COc2ccccc2Cl)nc2scc(-c3ccccc3)n12	?	-15%	-88*	-12%	-14%	2%[46.1 µM]
Clc1cccc(Nc2cc3c(cn2)ncn3Cc2ccco2)c1	nt	nt	29	nt	nt	nt
Oc1cccc(C2c3[nH]c4ccccc4c3CCN2Cc2ccc3c(c2)CCO3)c1 (stereo not given)	3.2µM*	?	-21	?	-26%	?
CCc1nc2c(OCc3ccc(F)cc3)cccn2c1N(C)C(=O)COc1ccccc1	nt	-19%	-11	-5%	32µM*	nt
N#Cc1c(C(F)(F)F)cc(-c2cccs2)nc1SCc1ccccc1F	2%[46.1 µM]	-2%	-7	-12%	-28%	7%[46.1 µM]
COC(=O)Nc1ccc(S(=O)(=O)Nc2ccc(O)cc2)cc1	8%	-22%	-67*	-15%	nt	-28%
NC1=NC(=O)/C(=C\c2ccc(-c3ccccc3[N+](=O)[O-])o2)S1	nt	-2%	nt	i	nt	nt
Cn1nc(C(F)(F)F)cc1Oc1ncc(C(F)(F)F)cc1Cl	12%[14.2 µM]	-2%	-62*	-13%	-2%	7%
COc1ccc(C=CN(CCc2ccc(OC)c(OC)c2)C(=O)c2ccccn2)cc1	-11%[14.2 µM]	nt	nt	nt	nt	nt
CCN1CCCC1CNC(=O)c1cc(NC(C)=O)c(N(C)C)cc1OC (stereo not given)	-21%	nt	-68*	nt	20%	7%
NCCCn1c(C(=O)c2cc(Cl)c(N)c(Cl)c2)c2ccc([N+](=O)[O-])cc2[n+]1[O-]	nt	13µM*	-67*	?	-14%	nt
COC(=O)C1=C(C)N(Cc2ccccc2)C(=NCCc2cccnc2)NC1c1ccccc1 (stereo not given)	-11%[14.2 µM]	nt	nt	nt	nt	nt
COC(=O)c1ccccc1C(=O)NCC1Cc2cc(-c3nc(C)cnc3C)ccc2O1 (stereo not given)	nt	-1%	nt	-3%	-3%	nt
CC(=O)N1CCN(c2ccc(Nc3nc(C)nc4c3oc3ccccc34)cc2)CC1	-22%	-5%	-20	-15%	25µM*	28%
C[C@H]1Cc2c(-c3ccccc3)nc3c(c2CO1)CN(C(=O)NCc1ccco1)CC3	9%[14.2 µM]	nt	nt	nt	nt	nt
CCc1ccc2[nH]c3nc(N/N=C/c4ccc(O)cc4O)nnc3c2c1	3.5µM*	-25%	-76*	1.8µM*	-18%	?
COc1ccccc1-c1nnc(C2CCN(S(=O)(=O)c3ccc(CC(C)C)cc3)CC2)o1	-7%[46.1 µM]	-17%	-8	-12%	-3%	-29%[46.1 µM]
O=C(Nc1ccc(F)cc1)[C@H](Cc1ccccc1)N1Cc2ccccc2C1=O	-27%[46.1 µM]	1%	4	2%	-6%	-9%[46.1 µM]
Cn1cnc([N+](=O)[O-])c1S(=O)(=O)c1cccc(Cl)c1	-31%	nt	31	nt	25µM*	-18%
CCOc1ccc(/C(O)=C2/C(=O)C(=O)N(c3nc(C)c(C)s3)C2c2ccco2)cc1 (stereo not given)	-10%	-12%	-90*	nt	-1%	4%
COc1ccc(C(=O)C(=NNc2ccccc2)c2ccc(OC)cc2)cc1	?	-7%	?	?	-14%	-20%[46.1 µM]
Cc1cccc(C(=O)Nc2ccccc2SCC2CSc3nc4ccccc4c(=O)n32)c1 (stereo not given)	0.89µM*	-15%	-75*	nt	-24%	6.3µM*
